Rows were chosen to be rich in hits. Some 7.3% of all compounds tested hit in one or more screens of this group.
KinaseGlo FLuc = Kinase-Glo luciferase inhibition (counter-screen). Kinase-Glo luciferase, ATP luminescence, 8 min. Potency, µM (series often up to 38.3 µM), hits mostly inhibitors. 200,000 tested, 0.28% active. AID 1379; also: nearly all actives have a fitted effect of over 60% in size
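Inhibition of Kinase-Glo luciferase light generation was assessed at 10 uM ATP in pH 7.2 imidazole buffer, with luminescence measured after eight minutes at ambient temperature.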
FLuc modulator = counter-screen for miR-21 project: firefly luciferase inhibitors or activators; P08659; AID 588342; Potency, µM (top dose mostly 57.5 µM), most hits filed as inhibitors; purified FLuc, Km substrates, luminescence inhibition; 360,000 tested, 6.9% active; also: nearly all actives have a fitted effect of over 55% in size
Target sequence (P08659 whole entry, looked up): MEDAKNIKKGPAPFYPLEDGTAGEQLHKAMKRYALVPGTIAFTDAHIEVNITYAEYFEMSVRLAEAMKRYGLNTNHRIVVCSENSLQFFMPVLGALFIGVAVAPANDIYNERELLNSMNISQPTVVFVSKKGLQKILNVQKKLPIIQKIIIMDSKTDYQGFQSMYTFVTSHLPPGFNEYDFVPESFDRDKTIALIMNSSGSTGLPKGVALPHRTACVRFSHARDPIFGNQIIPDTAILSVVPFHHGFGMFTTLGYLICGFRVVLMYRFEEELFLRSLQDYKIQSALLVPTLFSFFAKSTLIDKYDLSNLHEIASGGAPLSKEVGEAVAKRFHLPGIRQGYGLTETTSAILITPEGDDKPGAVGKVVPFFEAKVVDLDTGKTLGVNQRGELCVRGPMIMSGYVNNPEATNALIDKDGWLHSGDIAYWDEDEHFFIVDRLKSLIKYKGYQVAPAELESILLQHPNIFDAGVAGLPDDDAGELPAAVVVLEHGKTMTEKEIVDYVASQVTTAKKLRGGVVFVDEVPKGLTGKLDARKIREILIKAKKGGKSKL
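Purified P. pyralis luciferase (10nM final) with 10uM D-luciferin and 10uM ATP (Km levels) in 50mM Tris acetate pH 7.5, 10mM Mg acetate, 0.01% Tween-20, 0.05% BSA; qHTS 6-point titration, ~60 µM downward; luminescence read.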
Rab9 promoter act = Rab9 promoter activation | 320,000 tested, 2.8% active | Potency, µM (doses to about 9.22 µM), actives largely listed as activators | Huh7 Rab9 promoter-luciferase reporter, luminescence, 24 h; also: nearly all actives have a fitted effect of over 60% in size
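Promoter activation is measured as luciferase luminescence in Huh7 cells stably transfected with a Rab9 promoter–luciferase construct, following 24 h compound exposure at 37 °C and 10 min reagent incubation at ambient temperature.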
SMN2 splice enh = increases expression of the SMN2 splice variant; HEK293 SMN2-luciferase splicing reporter, luminescence, 30-36 h; Potency, µM (top dose mostly 46.1 µM), usual class: activators; 210,000 tested, 2.8% active; AID 1458; also: nearly all actives have a fitted effect of over 55% in size
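HEK293 cells carry an SMN2 […]–luciferase reporter in which exon 7 inclusion puts luciferase in frame. Cells were plated 10-12 h before compound addition, then incubated 30-36 h at 37C. ONE-Glo luminescence was read; sodium butyrate at 4.5 mM final served as control.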
NPC1 promoter act = activates the NPC1 promoter; 320,000 tested, 2.4% active; Potency, µM (titrated, usually from 9.22 µM), hits mostly activators; Huh7 NPC1 promoter luciferase reporter, 24 h; also: nearly all actives have a fitted effect of over 60% in size
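Stable NPC1-promoter luciferase Huh7 line; cpd (DMSO) 24 h, 37 °C, 5% CO2; Amplite luciferase reagent 10 min RT; luminescence readout. qHTS format.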
ELG1 genotox = inducers of genotoxicity in HEK293T ELG1-luciferase cells. HEK293T ELG1-luciferase reporter, luminescence, 16 h. 330,000 tested, 1.3% active. AID 504466. Potency, µM (top dose mostly 46 µM), actives largely listed as activators; also: nearly all actives have a fitted effect of over 60% in size
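Genotoxicity was scored as increased ELG1-luciferase reporter signal, measured by ONE-Glo luminescence (30 min, room temperature). Compound or vehicle exposure of the HEK293T reporter cells lasted 16 hr at 37°C.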
Of the large screens only hits and unclear results are named; the others gave an inactive call. Calls follow the shape of the dose curve; as a rule, active = well fitted curve in the direction sought with a large enough effect; inconclusive = small, poorly fitted or top-dose-only effect, or another doubt; inactive = no such curve, though single readings can be large; an effect the other way counts as inactive or inconclusive.

Cc1nc2sc(-c3ccccc3)cc2c(=O)n1/N=C/N(C)C	FLuc modulator 19µM, Rab9 promoter act 2.8µM, SMN2 splice enh 11µM, NPC1 promoter act 2.5µM, ELG1 genotox inconclusive
COc1cccc2[nH]c3c(N4CCCC(C)C4)ncnc3c12 (configuration not stated)	FLuc modulator 5.36µM
COC(=O)N1C(c2ccccc2)=Cc2ccccc2C1CC(C)=O (configuration not stated)	none (no result: FLuc modulator, Rab9 promoter act, NPC1 promoter act, ELG1 genotox)
Cc1cccc(CNC(=O)CCCn2c(=O)c3cccn3c3ccc(F)cc32)c1	none (no result: KinaseGlo FLuc, Rab9 promoter act, SMN2 splice enh, NPC1 promoter act, ELG1 genotox)
COc1ccc(/C=N/n2c(SC)nnc2-c2ccccc2)c(OC)c1OC	SMN2 splice enh 14µM
c1ccc(-c2noc(-c3cccc4ccccc34)n2)cc1	FLuc modulator 6.01µM, SMN2 splice enh 11.2µM, ELG1 genotox inconclusive
CCC(=C(CC)c1ccc(O)cc1)c1ccc(O)cc1	none (no result: FLuc modulator, Rab9 promoter act, NPC1 promoter act, ELG1 genotox)
Cc1ccc(CNC(=O)c2ccc3c(=O)[nH]c4c(C(=O)NCC5CCCO5)sc(=S)n4c3c2)cc1 (configuration not stated)	FLuc modulator 19µM
c1ccc(-c2nc(C3CCCCC3)no2)cc1	FLuc modulator 16.9µM, ELG1 genotox 20.6µM
O=C(COC(=O)c1nc(Cl)c(Cl)c(Cl)c1Cl)c1ccc[nH]1	ELG1 genotox inconclusive (no result: KinaseGlo FLuc, SMN2 splice enh)
O=C(CNC(=O)c1ccco1)Nc1ccc2c(c1)OCCO2	FLuc modulator 6µM, Rab9 promoter act 1µM, NPC1 promoter act 1.8µM, ELG1 genotox 1.2µM (no result: KinaseGlo FLuc, SMN2 splice enh)
O=C(CSc1nc2c(cnn2-c2ccc(F)cc2)c(=O)[nH]1)Nc1ccc(Br)cc1	none (no result: KinaseGlo FLuc, Rab9 promoter act, NPC1 promoter act, ELG1 genotox)
COc1ccc(CN2COc3ccc4c(C)cc(=O)oc4c3C2)cc1	none (no result: KinaseGlo FLuc, Rab9 promoter act, SMN2 splice enh, NPC1 promoter act, ELG1 genotox)
O=C(O)c1cc(N/N=C/c2cccs2)ccc1Cl	FLuc modulator 9.5µM, Rab9 promoter act inconclusive, SMN2 splice enh 11µM, NPC1 promoter act inconclusive, ELG1 genotox inconclusive
CCc1nn(CC(=O)Nc2ccc(C)c(F)c2)c(=O)c2cc3cc(C)ccc3n12	none (no result: KinaseGlo FLuc, Rab9 promoter act, NPC1 promoter act, ELG1 genotox)
Cc1nc(SCC(=O)O)c2oc3ccccc3c2n1	FLuc modulator inconclusive
CCOC(=O)c1cnc2c(C(=O)OCC)cnn2c1N	FLuc modulator inconclusive, Rab9 promoter act 4µM, NPC1 promoter act inconclusive (no result: KinaseGlo FLuc, SMN2 splice enh)
COc1ccccc1N1CCN(/N=C\c2cccnc2)CC1	none (no result: KinaseGlo FLuc, SMN2 splice enh)
COc1cccc(NC(=O)c2ccc3nsnc3c2)c1	FLuc modulator 12µM, Rab9 promoter act inconclusive, NPC1 promoter act inconclusive, ELG1 genotox inconclusive (no result: KinaseGlo FLuc, SMN2 splice enh)
NC(=O)[C@@H]1CC2(CC(c3cccc(NC(=O)COc4ccc(Cl)cc4)c3)=NO2)CN1C(=O)c1ccccc1 (some centres not stated)	FLuc modulator 15.1µM (no result: KinaseGlo FLuc, SMN2 splice enh)
Cc1ccccc1OCC1CO1 (configuration not stated)	none (no result: KinaseGlo FLuc, FLuc modulator, Rab9 promoter act, NPC1 promoter act, ELG1 genotox)
N#C/C(=C\c1ccc(-c2cccc(Cl)c2)o1)C(=O)Nc1cccc(C(F)(F)F)c1	none (no result: KinaseGlo FLuc, Rab9 promoter act, NPC1 promoter act, ELG1 genotox)
CCN1C(=O)c2cccc3c(S(=O)(=O)NCC4CCCO4)ccc1c23 (configuration not stated)	ELG1 genotox 15µM (no result: KinaseGlo FLuc, SMN2 splice enh)
CCC(=O)NCCc1nc2cc(NC(=O)c3ccccc3OC)ccc2n1C	FLuc modulator 21.3µM, ELG1 genotox inconclusive (no result: SMN2 splice enh)
O=C(Nc1ccc(Cl)cc1)Nc1nnc(SCc2ccc(Cl)cc2)s1	none
CSc1cccc(NC(=O)C(=O)NCc2ccccc2)c1	none (no result: KinaseGlo FLuc, SMN2 splice enh)
CCOC(=O)c1csc(NC(=O)COc2ccc(Cl)cc2Cl)n1	FLuc modulator 23.9µM
COc1ccc(Cl)cc1NC(=O)Cn1c(=O)n(CCC(=O)NCc2ccc3c(c2)OCO3)c(=O)c2ccccc21	none (no result: KinaseGlo FLuc, Rab9 promoter act, NPC1 promoter act, ELG1 genotox)
COc1ccc(-c2nnc(-c3ccc(C)cc3)o2)cc1	FLuc modulator 1.9µM, Rab9 promoter act inconclusive, NPC1 promoter act 1.58µM, ELG1 genotox inconclusive (no result: KinaseGlo FLuc, SMN2 splice enh)
COc1ccc(S(=O)(=O)NCCc2sc(-c3ccccc3)nc2C)cc1F	none (no result: KinaseGlo FLuc, Rab9 promoter act, SMN2 splice enh, NPC1 promoter act, ELG1 genotox)
Cc1ccc(S(=O)(=O)NCCc2nnc3ccc(SCc4ccccc4F)nn23)cc1	none (no result: KinaseGlo FLuc, Rab9 promoter act, SMN2 splice enh, NPC1 promoter act, ELG1 genotox)

Assay outcomes as filed in PubChem BioAssay.
